Measurements from PubChem BioAssay (NCATS).
Calls of active or inactive are those of the source. Calls follow the shape of the dose curve; as a rule, active = well fitted activation curve with a large enough effect; inconclusive = small, poorly fitted or top-dose-only effect; inactive = flat fitted curve, though single readings scatter.
Potency is read from the fitted curve at half-maximal effect.

Experiment: Cellular Toxicity (caspase-3) SK-N-SH (AID 661);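 as to caspase-3 activation: 0% = DMSO basal and 100% = 10 µM staurosporine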
Conditions: SK-N-SH caspase-3 activation, qHTS; caspase-3 activation: at 91.7 µM (top of the series), DMSO as zero, staurosporine as full
Excerpt: NIH Chemical Genomics Center [NCGC]
NIH Molecular Libraries Screening Centers Network [MLSCN]
National Institutes of Environmental Health Sciences [NIEHS]
National Toxicology Program [NTP]
We have developed a 1536-well cell-based assay for quantitative high throughput screening (qHTS) against a number of cell lines to determine in vitro caspase 3/7 activity of small molecules. This particular assay uses the SK-N-SH cell line which is derived from human neuroblastoma.
NCGC Assay Protocol Summary:
The Caspase-Glo 3/7 assay (Promega) is a homogeneous method to measure caspase-3 and caspase-7 activities in cultured cells. The quantitation of caspase 3/7 activity is based on the cleavage of a peptide-aminoluciferin substrate. After caspase cleaves the substrate the free aminoluciferin is liberated and serves as the substrate of luciferase, which generates the light. The luminescent signal is proportional to amount of caspase 3/7 activity present.
Using the Caspase-Glo 3/7 assay, the amount of caspase 3/7 activity was measured in the SK-N-SH cell line with complete culture medium following compound treatment for 16 hours. The assay was performed in opaque white 1536-well plates. In the screen, tamoxifen and staurosporine were used as positive controls. Library compounds were measured for their ability to cause the activation of caspase 3/7 in the cell line, as reflected by an increase in luminescence signal, in a concentration-dependent manner. Data were normalized to the controls for basal activity (DMSO only) and 100% stimulation (10 uM staurosporine). AC50 values were determined from concentration-response data modeled with the standard Hill equation.
qHTS protocol for caspase 3/7 assay in SK-N-SH cells
[Step] [Parameter] [Value] [Description]
1. Reagent; 5 uL; 1500 SK-N-SH cells/well
2. Time; 5 hr; 37 °C incubation
4. Controls; 23 nL; Tamoxifen 0.23 uM to 100 uM & staurosporine 1.4 pM to 100 uM
5. Time; 16 hr; 37 °C incubation
6. Reagent; 5 uL; Caspase-Glo 3/7 reagent
7. Time; 1 hr; Room Temperature
8. Detection; Luminescence; Viewlux plate reader
Keywords: caspase 3/7, apoptosis, SK-N-SH cell line, luminescence, NTPHTS, NTPHTS_NCGC, NIEHS, EPA, DSSTox, MLSMR, MLSCN, NIH Roadmap, qHTS, NCGC
For `O=c1[nH]c(=O)n([C@H]2C[C@H](O)[C@@H](CO)O2)cc1Br`, the caspase-3 activation was -0.482% (inactive). For `COc1ccc(CN(CCN(C)C)c2ccccn2)cc1`, the caspase-3 activation was -0.853% (inactive). In the case of `Nc1ncn([C@@H]2O[C@H](CO)[C@@H](O)[C@H]2O)c(=O)n1`, the Potency was 31.6 µM (active). In the case of `NC(=O)N1c2ccccc2C=Cc2ccccc21`, the caspase-3 activation was 0.961% (inactive). For `CCCCNC(=O)NS(=O)(=O)c1ccc(C)cc1`, the caspase-3 activation was -0.361% (inactive). In the case of `COc1cc(Cc2cnc(N)nc2N)cc(OC)c1OC`, the caspase-3 activation was 0.291% (inactive). In the case of `CCCCOCCOCCOCc1cc2c(cc1CCC)OCO2`, the caspase-3 activation was 1.34% (inactive). For `COC(=O)[C@H]1[C@H]2C[C@@H]3c4[nH]c5cc(OC)ccc5c4CCN3C[C@H]2C[C@@H](OC(=O)c2cc(OC)c(OC)c(OC)c2)[C@@H]1OC`, the caspase-3 activation was 87.8% (active). With `NC(=Nc1ccccc1)Nc1ccccc1` the caspase-3 activation was 0.122% (inactive). With `CN=C(NC#N)NCCSCc1nc[nH]c1C` the caspase-3 activation was -1.11% (inactive).
